# Several values for one entry are separate records, joined by “and”; a condition that tells them apart may be missing. Identical values can stand only once. The whole screen tested about 5,500 compounds, of which about 2,000 (36%) were called active. Inconclusive results (about 18%) are left out. The list shows a part of the results. A number with no mark means an inactive call. Cut-off read from the data, not from the text of the source: active = normalized growth mostly below about 0.91 (no sharp cut-off); inconclusive = no clear call, values can overlap the other calls; inactive = mostly above about 0.92.
# Assay: chemical genetic growth profiling, strain panel (AID 1159580);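 note: tested at 20 µM; growth read once vehicle control cultures reached saturation at 30 °C; 1 = growth at the plate median or of vehicle wells; lower values mean less growth of the strain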
# Conditions: S. cerevisiae deletion strains, growth OD
structure (smiles),measurement,setting,value
CCCC(C(=O)OCCN(CC)CC)(c1ccccc1)c1ccccc1,normalized growth,"locus YAL013W, strain DEP1, active compounds read low",0.991
same,normalized growth,"locus YAL021C, strain ccr4, active compounds read low",0.981
same,normalized growth,"locus YAL026C, strain drs2, active compounds read low",1.01
same,normalized growth,"locus YAL030W, strain snc1, active compounds read low",0.985
same,normalized growth,"locus YAL040C, strain CLN3, active compounds read low",1.03
same,normalized growth,"locus YBR009C, strain hhf1, active compounds read low",1
same,normalized growth,"locus YBR021W, strain FUR4, active compounds read low",0.92
same,normalized growth,"locus YBR023C, strain chs3, active compounds read low",1
same,normalized growth,"locus YBR171W, strain sec66, active compounds read low",0.998
same,normalized growth,"locus YBR229C, strain ROT2, active compounds read low",1.01
same,normalized growth,"locus YBR231C, strain swc5, active compounds read low",0.992
same,normalized growth,"locus YBR279W, strain paf1, active compounds read low",0.995
same,normalized growth,"locus YCL011C, strain gbp2, active compounds read low",1.01
same,normalized growth,"locus YCL016C, strain dcc1, active compounds read low",0.995
same,normalized growth,"locus YCL029C, strain bik1, active compounds read low",1
same,normalized growth,"locus YCL061C, strain MRC1 (second series), active compounds read low",0.993
same,normalized growth,"locus YCL069W, strain vba3, active compounds read low",1.01
same,normalized growth,"locus YCR088W, strain abp1, active compounds read low",1
same,normalized growth,"locus YDL005C, strain med2, active compounds read low",1
same,normalized growth,"locus YDL035C, strain GPR1, active compounds read low",0.99
same,normalized growth,"locus YDL040C, strain nat1, active compounds read low",1.01
same,normalized growth,"locus YDL074C, strain BRE1, active compounds read low",0.997
same,normalized growth,"locus YDL101C, strain DUN1, active compounds read low",1
same,normalized growth,"locus YDL134C, strain PPH21, active compounds read low",0.979
same,normalized growth,"locus YDL185W, strain tfp1, active compounds read low",0.994
same,normalized growth,"locus YDL192W, strain arf1, active compounds read low",0.994
same,normalized growth,"locus YDR001C, strain nth1, active compounds read low",1.01
same,normalized growth,"locus YDR069C, strain doa4, active compounds read low",0.99
same,normalized growth,"locus YDR101C, strain arx1, active compounds read low",0.986
same,normalized growth,"locus YDR137W, strain rgp1, active compounds read low",1.18 [resistant] (active)
same,normalized growth,"locus YDR150W, strain NUM1, active compounds read low",1
same,normalized growth,"locus YDR159W, strain sac3, active compounds read low",1
same,normalized growth,"locus YDR162C, strain NBP2, active compounds read low",0.997
same,normalized growth,"locus YDR195W, strain ref2",0.909
same,normalized growth,"locus YDR297W, strain sur2, active compounds read low",1
same,normalized growth,"locus YDR318W, strain mcm21, active compounds read low",0.993
same,normalized growth,"locus YDR334W, strain swr1, active compounds read low",1.03
same,normalized growth,"locus YDR335W, strain msn5, active compounds read low",1
same,normalized growth,"locus YDR363W, strain ESC2, active compounds read low",1
same,normalized growth,"locus YDR388W, active compounds read low",0.982
same,normalized growth,"locus YDR392W, strain spt3, active compounds read low",0.962
same,normalized growth,"locus YDR502C, strain sam2, active compounds read low",0.995
same,normalized growth,"locus YEL003W, strain gim4, active compounds read low",0.999
same,normalized growth,"locus YEL037C, strain rad23, active compounds read low",1
same,normalized growth,"locus YEL061C, strain CIN8 (second series), active compounds read low",1.01
same,normalized growth,"locus YEL061C, strain CIN8, active compounds read low",1
same,normalized growth,"locus YER002W, strain NOP16, active compounds read low",1.02
same,normalized growth,"locus YER015W, strain faa2, active compounds read low",1.01
same,normalized growth,"locus YER016W, strain bim1, active compounds read low",0.987
same,normalized growth,"locus YER110C, active compounds read low",0.999
same,normalized growth,"locus YER111C, strain swi4, active compounds read low",1
same,normalized growth,"locus YER155C, strain BEM2 (second series), active compounds read low",0.946
same,normalized growth,"locus YER155C, strain BEM2, active compounds read low",1.01
same,normalized growth,"locus YER167W, strain BCK2, active compounds read low",0.994
same,normalized growth,"locus YFR010W, strain ubp6, active compounds read low",0.994
same,normalized growth,"locus YGL078C, strain dbp3, active compounds read low",1.01
same,normalized growth,"locus YGL086W, strain mad1, active compounds read low",0.988
same,normalized growth,"locus YGL167C, strain pmr1, active compounds read low",0.999
same,normalized growth,"locus YGL173C, strain kem1, active compounds read low",0.99
same,normalized growth,"locus YGL227W, strain vid30, active compounds read low",1.01
same,normalized growth,"locus YGL240W, strain doc1, active compounds read low",0.99
same,normalized growth,"locus YGL248W, strain PDE1, active compounds read low",1.02
same,normalized growth,"locus YGL253W, strain hxk2, active compounds read low",1.01
same,normalized growth,"locus YGR078C, strain PAC10, active compounds read low",0.992
same,normalized growth,"locus YGR135W, strain pre9, active compounds read low",0.958
same,normalized growth,"locus YGR229C, strain SMI1, active compounds read low",0.976
same,normalized growth,"locus YGR252W, strain gcn5, active compounds read low",0.877
same,normalized growth,"locus YHR013C, strain ard1, active compounds read low",0.975
same,normalized growth,"locus YHR027C, strain rpn1, active compounds read low",1
same,normalized growth,"locus YHR030C, strain SLT2, active compounds read low",1 and 0.999
same,normalized growth,"locus YHR079C, strain IRE1 (second series), active compounds read low",1.01
same,normalized growth,"locus YHR079C, strain IRE1, active compounds read low",0.987
same,normalized growth,"locus YHR094C, strain hxt1, active compounds read low",0.987
same,normalized growth,"locus YHR129C, strain ARP1, active compounds read low",1.01
same,normalized growth,"locus YHR142W, strain chs7, active compounds read low",1
same,normalized growth,"locus YHR200W, strain rpn10, active compounds read low",0.993
same,normalized growth,"locus YIL066C, strain RNR3, active compounds read low",0.987
same,normalized growth,"locus YIL073C, strain SPO22, active compounds read low",1.01
same,normalized growth,"locus YIL125W, strain kgd1, active compounds read low",0.996
same,normalized growth,"locus YIR030C, strain dcg1, active compounds read low",0.989
same,normalized growth,"locus YJL092W, strain hpr5, active compounds read low",1
same,normalized growth,"locus YJL095W, strain BCK1 (second series), active compounds read low",0.994
same,normalized growth,"locus YJL095W, strain BCK1, active compounds read low",0.996 and 0.988
same,normalized growth,"locus YJL115W, strain asf1, active compounds read low",0.979
same,normalized growth,"locus YJL129C, strain trk1, active compounds read low",1.01
same,normalized growth,"locus YJL134W, strain LCB3, active compounds read low",1.01
same,normalized growth,"locus YJL154C, strain vps35, active compounds read low",1.01
same,normalized growth,"locus YJL164C, strain tpk1, active compounds read low",1
same,normalized growth,"locus YJL166W, strain qcr8, active compounds read low",0.997
same,normalized growth,"locus YJL168C, strain set2, active compounds read low",0.992
same,normalized growth,"locus YJL187C, strain SWE1 (second series), active compounds read low",1.01
same,normalized growth,"locus YJL187C, strain SWE1, active compounds read low",0.993
same,normalized growth,"locus YJR043C, strain POL32, active compounds read low",1
same,normalized growth,"locus YJR066W, strain TOR1, active compounds read low",0.954
